Most compounds without a hit are left out; they make up all but 4.9% or so of the library.
tim23-1 inh: inhibits growth of tim23-1 mutant yeast. S. cerevisiae tim23-1 growth, BacTiter-Glo luminescence, 24 h. inhibition, % at 20 µM. 330,000 tested, 1.3% active. AID 463212;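 active = growth inhibition of the mutant yeast at or above 50%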;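 note: temperature-sensitive mutant grown at 25 °C; plate controls were DMSO-treated mutant yeast for no effect and medium wells lacking yeast for full effect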
tim10-1 inh: tim10-1 yeast growth inhibition. S. cerevisiae tim10-1 ts strain growth, BacTiter-Glo, 24 h. inhibition, % at 20 µM. 330,000 tested, 2.2% active;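 active = inhibition of at least 40%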;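 note: mutant grown at 25 °C; 0% = DMSO wells with yeast and 100% = wells holding no yeast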
NALP1 inh: NALP1 inhibition. AID 2071. inhibition, % at 10 µM. S. cerevisiae NALP1/ASC/caspase-1 growth, X-gal OD620, 72 h. 280,000 tested, 0.61% active; in the data active = inhibition mostly above about 24%, no sharp cut-off; inactive = mostly below about 32%
SKKanGAS inh: blocks kanamycin growth of S. pyogenes SKKanGAS strain | BacTiter-Glo, 6 h | inhibition, % at 7.5 µM | 300,000 tested, 1.3% active;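 active = mean replicate score, as percent of positive control median, at least 50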;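 note: strain carries kanamycin resistance gene driven by streptokinase promoter and grows in 40 µg/ml kanamycin; loss of luminescence reflects streptokinase promoter inhibition or plain growth inhibition; 0% = median of DMSO wells and 100% = positive control at its reference dose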
NLRP3 yeast inh: NALP3 inhibition in yeast | Yeast reconstituted NLRP3/ASC/caspase-1, beta-gal luminescence, 24 h | inhibition, % at 10 µM | 330,000 tested, 0.39% active | AID 2825;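 active = inhibition of 50% or more; inactive = inhibition below 50%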;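 note: plate controls were induced DMSO wells for no effect and uninduced yeast grown without galactose for full effect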
TIM10 inh: inhibits growth of TIM10 yeast strain | S. cerevisiae TIM10 strain growth, BacTiter-Glo luminescence, 24 h | 330,000 tested, 1.4% active | inhibition, % at 10 µM;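 active = inhibition of 40% or more at the single tested concentration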;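 note: wild-type TIM10 isogenic control strain grown at permissive 25 °C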
tim10-1 confirm: confirmation of tim10-1 mutant yeast growth inhibitors. 7,400 tested, 56% active. S. cerevisiae tim10-1 ts strain growth, BacTiter-Glo, 24 h. inhibition, % at 20 µM. shares compounds with tim10-1 inh;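 active = inhibition of yeast growth at or above a set limit in either of two repeat tests at 20 µM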;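 note: tim10-1 mutant grown at permissive 25 °C to find synthetic lethal compounds; 0% = DMSO yeast wells and 100% = medium wells without yeast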
tim10 confirm: TIM10 yeast growth inhibition, confirmed. AID 463215. inhibition, % at 10 µM. S. cerevisiae tim10 strain growth, BacTiter-Glo luminescence, 24 h. 4,600 tested, 63% active. shares compounds with TIM10 inh;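 active = inhibition of yeast growth at or above a set limit in either of two replicates at 10 µM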;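 note: this counterscreen used the strain with wild-type TIM10; 0% = yeast with DMSO and 100% = medium wells lacking yeast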
tim23-1 confirm: confirmation of tim23-1 mutant yeast growth inhibitors | shares compounds with tim23-1 inh | S. cerevisiae tim23-1 growth, BacTiter-Glo luminescence, 24 h | inhibition, % at 20 µM | 4,400 tested, 83% active | AID 463218;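 active = inhibition above about 39% in either of two replicate wells at 20 µM, limit read from the data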;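 note: temperature-sensitive tim23-1 mutant grown at 25 °C; 0% = DMSO wells with yeast and 100% = medium wells without yeast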
An asterisk follows results filed as active; ? = inconclusive; nt = not tested or not shown.

SMILES	tim23-1 inh	tim10-1 inh	NALP1 inh	SKKanGAS inh	NLRP3 yeast inh	TIM10 inh	tim10-1 confirm	tim10 confirm	tim23-1 confirm
COc1ccc(Nc2cc(C)c3cc([N+](=O)[O-])ccc3n2)cc1	51.2*	53.3*	29.2	2.6	32.3	37.2	52.9*	nt	66.9*
O=C(/C=C/c1cccc(C(F)(F)F)c1)Nc1cccc(C(F)(F)F)c1	72.0*	55.0*	12.9	88.1*	-15.1	57.7*	56.1*	53.5*	69.4*
O=C(NC1CCCCC1)c1cccc(N2C(=O)CCC2=O)c1	0.4	-23.2	nt	nt	17.4	-3.0	nt	nt	nt
CCC(C)Nc1nc(N)c([N+](=O)[O-])c(Nc2ccccc2OC)n1 (stereo not given)	52.6*	42.9*	-11.1	1.5	-7.4	23.0	17.0	nt	48.5*
COc1ccc(C(=O)Nn2cnnc2)cc1OC	-19.6	-6.5	nt	6.1	-0.1	-12.7	nt	nt	nt
COC(=O)[C@@H]1[C@@H](C#N)C2(c3ccccc3-c3ccccc32)N(c2ccc(Cl)cc2)N1C#N	57.8*	49.8*	6.8	?	6.1	43.6*	36.2*	-3.5	63.3*
O=C1CCCCC1C(Nc1ccc(Br)cc1)c1ccccc1 (stereo not given)	53.3*	40.7*	20.4	29.0	33.6	29.4	31.8*	nt	47.5*
CN1c2ccccc2C(C)(C)C12CC(CCl)=NO2 (stereo not given)	-18.1	15.5	-2.7	-9.1	8.7	6.4	nt	nt	nt
CC1=C(C)/C(=N\OS(=O)(=O)c2ccccc2)C=CC1=O	50.5*	94.5*	7.1	0.7	35.8	94.6*	92.8*	9.4	94.2*
O=C1NN(c2ccccc2)C(=O)/C1=C\c1ccc(-c2cc([N+](=O)[O-])ccc2O)o1	19.5	33.9	3.2	-3.7	36.0	8.5	nt	nt	nt
CCN(C(=O)CSc1nnnn1-c1ccc(Cl)cc1)C1CCS(=O)(=O)C1 (stereo not given)	9.8	-0.5	nt	nt	15.4	2.2	nt	nt	nt
NS(=O)(=O)c1ccc(CCNCC(=O)N2CCC(Cc3ccccc3)CC2)cc1	8.3	-4.0	4.4	-2.7	-1.8	-18.7	nt	nt	nt
Cc1ccc(Cl)cc1C1=CC(=O)C[C@H](c2ccc(F)cc2)C1	29.6	11.8	nt	nt	5.4	-8.3	nt	nt	nt
COc1ccc(-c2nc(CS(=O)CC(=O)NCCN3CCCCC3C)c(C)o2)cc1OC (stereo not given)	11.4	-3.3	-6.8	1.4	-3.1	-1.6	nt	nt	nt
Cc1nc2ccccc2c(=O)n1NC(=O)c1c(F)cccc1F	12.2	4.4	12.8	-1.4	16.7	1.0	nt	nt	nt
CC(C)Cc1ccc(-c2cc(=O)[nH][nH]2)cc1	53.4*	59.0*	21.1	14.7	1.7	6.9	28.0	nt	43.9*
COc1cccc(NC(=O)C2CCOC2=O)c1 (stereo not given)	19.1	-5.8	nt	-0.2	3.0	-12.6	nt	nt	nt
COc1cc(/C=C/C(=O)c2ccc(Cl)s2)cc(OC)c1O	67.4*	61.6*	57.0	-14.8	-1.6	42.8*	59.0*	44.5*	52.9*
COc1ccc(S(=O)(=O)Nc2cc(SCC(=O)O)c(O)c3ccccc23)cc1	58.4*	44.1*	19.2	3.4	24.6	32.7	28.1	nt	-16.7
N/C(=N\OC(=O)C12CC3CC(CC(C3)C1)C2)c1cccnc1	38.0	35.1	-0.4	0.7	15.9	33.5	nt	nt	nt
CCOC(=O)c1cc(C#N)c(N2CCCNCC2)nc1C(F)(F)F	3.8	14.2	7.3	-0.5	-2.1	4.5	nt	nt	nt
Cc1ccc(C(=O)ONc2ccc(N=O)cc2)cc1	71.4*	58.0*	43.8	-4.1	15.2	39.0	49.1*	nt	63.2*
CSc1cccc(N2CC(C(=O)N(CC(C)C)c3c(N)n(Cc4ccccc4)c(=O)[nH]c3=O)CC2=O)c1 (stereo not given)	12.1	6.1	nt	-0.3	4.5	0.1	nt	nt	nt
CCOc1ccccc1N1CCN(C(=O)c2ccccc2)CC1	17.2	26.2	13.5	2.2	3.9	9.1	nt	nt	nt
O=C1/C(=C\c2ccccn2)SC(=S)N1Nc1ncc(C(F)(F)F)cc1Cl	64.5*	63.8*	3.0	0.0	11.7	59.2*	56.7*	46.8*	33.2
SMILES	tim23-1 inh	tim10-1 inh	NALP1 inh	SKKanGAS inh	NLRP3 yeast inh	TIM10 inh	tim10-1 confirm	tim10 confirm	tim23-1 confirm
Cc1c(N2C(=O)/C(=C/C3CC=CCC3)SC2=S)c(=O)n(-c2ccccc2)n1C (stereo not given)	51.3*	47.6*	nt	0.3	19.5	39.5	34.6*	nt	47.0*
Cc1nc2c(ccc3nc(NC(=O)C4CC4)sc32)s1	68.0*	52.7*	7.3	-4.0	-31.7	65.1*	53.5*	53.7*	71.3*
C=CCNC(=O)/C(C#N)=C/c1ccccc1[N+](=O)[O-]	55.7*	45.7*	25.7	-0.5	-6.1	49.6*	47.8*	24.9	45.6*
CCc1ccc2c(c1)C1(NN=C(c3ccc(C)cc3)S1)C(=O)N2 (stereo not given)	82.7*	92.4*	4.9	80.4*	8.6	40.3*	87.9*	10.0	80.8*
COCc1nnc(NC(=O)C2CCN(C(=O)c3ccco3)CC2)s1	13.2	14.2	8.5	-2.1	7.8	-7.0	nt	nt	nt
Nc1cc(-c2ccc(OC(F)(F)F)cc2)nn1-c1ccc(Cl)c(Cl)c1	57.0*	46.5*	8.0	66.9*	0.7	9.4	62.5*	nt	61.0*
Clc1ccc2[nH]c(-c3ccccc3)cc2c1	61.4*	49.9*	11.3	14.2	0.1	39.4	45.0*	nt	73.2*
Nc1c(C(=O)c2ccc(Br)s2)oc2ccccc12	31.1	47.5*	24.9	6.9	-16.7	42.8*	35.5*	41.8*	nt
Oc1ccccc1N=Cc1c(O)ccc2oc3c(c12)CCCC3	52.1*	46.8*	2.4	84.9*	28.6	38.2	55.2*	nt	72.8*
CCn1c(SCC(=O)NNC(=O)c2ccc(C)cc2)nnc1-c1ccco1	0.5	-19.5	2.8	-4.5	10.6	-14.0	nt	nt	nt
Cc1ccc(-c2cc(C(=O)N3CCN(c4ccc(F)cc4)CC3)c3ccccc3n2)o1	51.0*	43.7*	4.9	13.8	16.9	26.8	25.9	nt	43.8*
CCOc1ccccc1N=Nc1c(C)[nH]n(C(N)=S)c1=O	45.2	-17.0	-2.0	4.1	11.5	0.5	nt	nt	nt
CC(C)NC(=O)/C(C#N)=C/c1cccc(NC(=O)c2ccccc2Cl)c1	78.4*	70.4*	49.9	4.7	20.8	62.8*	66.8*	0.9	67.0*
O=C(COC(=O)Cc1c(F)cccc1Cl)Nc1ccc2[nH]c(=O)[nH]c2c1	5.9	2.9	nt	nt	12.6	-1.9	nt	nt	nt
COc1ccc(/C=C\c2nc(=O)c3ccccc3o2)cc1	78.0*	54.8*	10.6	-7.0	12.3	41.9*	45.6*	34.8*	71.3*
Cc1ccccc1N(C(=O)c1ccccn1)C(C(=O)NCc1ccccc1)c1cccnc1 (stereo not given)	7.2	-13.7	-6.9	0.1	13.5	9.7	nt	nt	nt
CN(C)CCCN(C(=O)c1ccc2ccccc2c1)c1nc2cc3c(cc2s1)OCO3	21.3	50.3*	13.6	1.9	46.2	46.1*	42.5*	35.0*	nt
Cc1ccc(N(C)S(=O)(=O)c2cccc(C(=O)Nc3nc4ccccc4[nH]3)c2)cc1	56.3*	40.7*	17.7	?	11.9	34.3	41.6*	nt	53.3*

Compound activity deposited in PubChem by several laboratories.
